Measurements as given in PubChem BioAssay (NCATS).
Results filed as inconclusive are left out. Calls of active or inactive are those of the source. The call rests on the fitted dose curve; in most records, active means well fitted curve in the direction sought with a large enough effect; inconclusive means small, poorly fitted or top-dose-only effect, or another doubt; inactive means no such curve, though single readings can be large; an effect the other way counts as inactive or inconclusive.

Key:
Hek293T = assay: Primary qHTS to identify gynecologic anti-cancer compounds using libraries of approved drugs and bioactive compounds (AID 1345084); conditions: Gynecologic cancer cell panel viability, ATPlite luminescence, 48 h, control line for the selectivity index; series mostly up to 57.5 µM; further: nearly all actives have a fitted effect of over 55% in size; on activity change, negative = cytotoxicity: on the % scale 0 is the no-effect control and ±100 the full control effect
Procedure, shortened: (§1)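 Measured: luminescence after ATPlite addition (15 min, RT). Exposure: 48 h, 37 C, 5% CO2.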

JEG-3 = assay: as above; conditions: Gynecologic cancer cell panel viability, ATPlite luminescence, 48 h; series mostly up to 57.5 µM
Procedure, shortened: as §1

PA-1 = assay: as above; conditions: Gynecologic cancer cell panel viability, ATPlite luminescence, 48 h; series mostly up to 57.5 µM
Procedure, shortened: as §1

SKOV3 = assay: as above; conditions: Gynecologic cancer cell panel viability, ATPlite luminescence, 48 h; series mostly up to 57.5 µM
Procedure, shortened: as §1

Tov-21-G = assay: as above; conditions: Gynecologic cancer cell panel viability, ATPlite luminescence, 48 h; series mostly up to 57.5 µM
Procedure, shortened: as §1

Tov112D = assay: as above; conditions: Gynecologic cancer cell panel viability, ATPlite luminescence, 48 h; series mostly up to 57.5 µM
Procedure, shortened: as §1

OV90 = assay: as above; conditions: Gynecologic cancer cell panel viability, ATPlite luminescence, 48 h; series mostly up to 57.5 µM
Procedure, shortened: as §1

[1] = qHTS assay to identify inhibitors of the type 1 interferon - major histocompatibility complex class I in skeletal muscle: Counter screen cell viability and HiBit confirmation (AID 1347412); conditions: iHSKM muscle cells + IFN-b, HiBiT or CellTiter-Glo, 24 h; for activity change, negative = inhibition: at 45.9 µM (top of the series); on activity change, negative = inhibition: on the % scale 0 is the no-effect control and ±100 the full control effect; on all read-outs here: nearly all actives have a fitted effect of over 60% in size
Procedure, shortened: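 Human myoblast knock-in line, 4.0 ng/ml IFN-beta stimulation, 24 h compound treatment. Endpoints: HiBiT lytic luminescence (HLA-B level) and CellTiter Glo (ATP). Dosing 12 concentrations, 3-fold steps, 46 uM highest final.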

astro = assay: Drug repurposing screens with cells derived from glioblastoma tumor samples (AID 1345199); conditions: viability, ATP luminescence, 48 h; series mostly up to 45.9 µM; further: nearly all actives have a fitted effect of over 40% in size
Procedure, shortened: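 Primary testing used CD133+ neurospheres from four GBM patients, seven concentrations, 48 h exposure and ATP-based viability; confirmation added three slower-growing patient lines.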
Potency means the concentration at half of the fitted maximal effect.

COc1nccc(-c2c(-c3ccc(F)cc3)ncn2C2CCC(O)CC2)n1 (configuration not stated)
inactive: Potency (Hek293T) | Potency (JEG-3) | Potency (PA-1) | Potency (SKOV3) | Potency (Tov-21-G) | Potency (Tov112D)

NS(=O)(=O)c1ccc(Nc2nc(OCC3CCCCC3)c3[nH]cnc3n2)cc1
active: Potency (Tov-21-G) 15.8 µM
inactive: Potency (Hek293T) | Potency (JEG-3) | Potency (OV90) | Potency (PA-1) | Potency (Tov112D) | activity change, negative = inhibition ([1]; Viability) -13.9%

COc1nc(C)cnc1NS(=O)(=O)c1cccnc1-c1ccc(-c2nnco2)cc1
inactive: Potency (Hek293T) | Potency (JEG-3) | Potency (OV90) | Potency (PA-1) | Potency (Tov-21-G) | Potency (Tov112D)

CN(C)c1nc(Cc2ccc(NC(=O)c3ccc(C(F)(F)F)cc3)cc2)nc(N(C)C)c1CC(=O)O
inactive: Potency (Hek293T) | Potency (JEG-3) | Potency (OV90) | Potency (PA-1) | Potency (Tov-21-G) | Potency (Tov112D)

Cc1csc(-c2nnc(Nc3ccc(Oc4ncccc4-c4ccnc(N)n4)cc3)c3ccccc23)c1
inactive: Potency (Hek293T) | Potency (JEG-3) | Potency (OV90) | Potency (PA-1) | Potency (Tov-21-G)

CNC(=O)c1ccc2c(C(=Nc3cccc(CN(C)C)c3)c3ccccc3)c(O)[nH]c2c1
inactive: Potency (Hek293T) | Potency (JEG-3) | Potency (OV90) | Potency (PA-1) | Potency (SKOV3) | Potency (Tov-21-G) | Potency (Tov112D) | activity change, negative = inhibition ([1]; HiBiT) -0.844% | activity change, negative = inhibition ([1]; Viability) -1.9%

Cc1ccc2c(c1)C(=O)[C@]1(O)CCN(c3ccccc3)C1=N2
inactive: Potency (Hek293T) | Potency (JEG-3) | Potency (OV90) | Potency (PA-1) | Potency (SKOV3) | Potency (Tov112D)

COc1ccc(-c2nc3ccc(C4=NNC(=O)CC4C)cc3[nH]2)cc1 (configuration not stated)
active: Potency (SKOV3) 35.5 µM | Potency (astro) 11.2 µM
inactive: Potency (Hek293T) | Potency (JEG-3) | Potency (OV90)

c1cc(OCCN2CCCCC2)cc(-c2n[nH]c3ccc(-c4ncn[nH]4)cc23)c1
inactive: Potency (Hek293T) | Potency (JEG-3) | Potency (OV90) | Potency (PA-1) | Potency (Tov-21-G) | Potency (Tov112D)

CC(C)(OCc1nn(Cc2ccccc2)c2ccccc12)C(=O)O
inactive: Potency (Hek293T) | Potency (JEG-3) | Potency (OV90) | Potency (PA-1) | Potency (Tov-21-G) | Potency (Tov112D)

CC(C)(C)c1nc(-c2cccc(NS(=O)(=O)c3c(F)cccc3F)c2F)c(-c2ccnc(N)n2)s1
inactive: Potency (Hek293T) | Potency (JEG-3) | Potency (OV90) | Potency (PA-1) | Potency (Tov112D) | activity change, negative = inhibition ([1]; Viability) 12.8%

COc1cc2ncnc(Nc3cc(Br)c(O)c(Br)c3)c2cc1OC
inactive: Potency (Hek293T) | Potency (JEG-3) | Potency (OV90) | Potency (PA-1) | Potency (Tov-21-G) | Potency (Tov112D)

Cn1c(=O)c(-c2c(Cl)cccc2Cl)cc2cnc(Nc3cccc(C(=O)O)c3)nc21
inactive: Potency (Hek293T) | Potency (JEG-3) | Potency (OV90) | Potency (PA-1) | Potency (Tov112D)

NC(=O)c1noc([C@H](CCCC2CCCCC2)CC(=O)NO)n1
inactive: Potency (Hek293T) | Potency (JEG-3) | Potency (OV90) | Potency (Tov-21-G) | Potency (Tov112D)

CCN1CCN(c2ccc(Nc3cc(N(C)C(=O)Nc4c(Cl)c(OC)cc(OC)c4Cl)ncn3)cc2)CC1
inactive: Potency (Hek293T) | Potency (JEG-3) | Potency (OV90) | Potency (PA-1) | Potency (Tov112D)

CN[C@@H](C)[C@H]1[C@H](O)C[C@@]2(C)[C@@H]3CC[C@H]4C(C)(C)[C@@H](NC)CC[C@@]45C[C@@]35CC[C@]12C
inactive: activity change, negative = cytotoxicity (Hek293T) -11.4% [at 11.6 µM] | activity change, negative = cytotoxicity (JEG-3) 6.85% [at 11.6 µM] | activity change, negative = cytotoxicity (PA-1) -14% [at 11.6 µM] | activity change, negative = cytotoxicity (SKOV3) 0% [at 11.6 µM] | activity change, negative = cytotoxicity (Tov-21-G) -6.08% [at 11.6 µM] | activity change, negative = cytotoxicity (Tov112D) -2.44% [at 11.6 µM]

CN1CCN(c2cccc(Nc3nc4c(-c5ccc(S(C)(=O)=O)cc5)cccn4n3)c2)CC1
inactive: Potency (Hek293T) | Potency (JEG-3) | Potency (OV90) | Potency (PA-1) | Potency (Tov112D)
active: Potency (SKOV3) 2.82 µM

C[C@H](c1ccc(F)cc1CCCC(=O)O)N(c1cc(F)ccc1F)S(=O)(=O)c1ccc(Cl)cc1
inactive: Potency (Hek293T) | Potency (JEG-3) | Potency (OV90) | Potency (Tov-21-G) | Potency (Tov112D)

Cc1cnc(Nc2cccc(CN3CCOCC3)c2)nc1Nc1cccc(S(=O)(=O)NC(C)(C)C)c1
active: Potency (SKOV3) 0.794 µM | Potency ([1]; HiBiT) 7.01 µM
inactive: Potency (Hek293T) | Potency (JEG-3) | Potency (OV90)

CC(C)(O)CC(=O)NCCn1ccc2ncnc(Nc3ccc(Oc4cccc(C(F)(F)F)c4)c(Cl)c3)c21
active: Potency (SKOV3) 22.4 µM
inactive: Potency (Hek293T) | Potency (JEG-3) | Potency (OV90) | Potency (PA-1) | Potency (Tov-21-G) | Potency (Tov112D) | activity change, negative = inhibition ([1]; Viability) -19.7%

Cc1ccccc1C(C(=O)NC1CCCCC1)N(C(=O)CNc1ccc(C#N)cc1)c1cccc(F)c1 (configuration not stated)
inactive: Potency (Hek293T) | Potency (JEG-3) | Potency (OV90) | Potency (SKOV3) | Potency (Tov-21-G) | Potency (Tov112D)

CN1CCc2c(n(Cc3ccc(C(=O)NO)cc3)c3ccccc23)C1
inactive: Potency (Hek293T) | Potency (JEG-3) | Potency (OV90) | Potency (Tov112D)

CCc1cccc(CC)c1NC(=O)N1Cc2[nH]nc(NC(=O)c3ccc(N4CCN(C)CC4)cc3)c2C1
inactive: Potency (Hek293T) | Potency (JEG-3) | Potency (OV90) | Potency (SKOV3)
active: Potency (Tov-21-G) 12.6 µM

COc1ccc(-c2cc3nccn3c(Nc3ncccc3C(N)=O)n2)cc1OC
active: Potency (PA-1) 3.55 µM | Potency ([1]; HiBiT) 7.87 µM
inactive: Potency (Hek293T) | Potency (OV90) | Potency (Tov112D) | activity change, negative = inhibition ([1]; Viability) -22.4%

CC(C)CNc1ccnc(NCc2csc(-c3ccccc3)n2)n1
active: Potency (PA-1) 12.6 µM | Potency (SKOV3) 11.2 µM
inactive: Potency (JEG-3) | activity change, negative = inhibition ([1]; Viability) -28.7%

C=CC(=O)Nc1cccc(Sc2nc(Nc3ccc(N4CCN(C)CC4)cc3)ncc2Cl)c1
active: Potency (Tov-21-G) 12.6 µM
inactive: Potency (JEG-3) | Potency (OV90)
